Rows were chosen to be rich in hits. Some 4% of all compounds tested hit in one or more screens of this group.
TWEAK-Fn14 inh – blocks TWEAK-Fn14 interaction in a reporter cell assay | AID 1159606 | inhibition, % at 10 µM | TWEAK-stimulated Fn14 reporter cells, luciferase luminescence, 8 h | 360,000 tested, 2% active; in the data active = inhibition above about 50%
CF NFkB block – inhibitors of cystic fibrosis induced NF-kB; KKLEB NF-kB-GFP reporter, PAF-induced, GFP fluorescence overnight; inhibition, % at 5 µM; 360,000 tested, 0.86% active; AID 588850;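 active = at least 50% inhibition at 5 µM, scaled per plate between neutral and stimulator controls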;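 also: PAF is a Pseudomonas aeruginosa culture filtrate used as stimulus; plate controls were PAF-stimulated DMSO wells for no effect and unstimulated DMSO wells for full effect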
KKLEB cytotox – counter-screen for CF NF-kB inhibitors: cytotoxicity; KKLEB CF airway cells viability, ATPlite luminescence, overnight; hits give low values; cells stimulated with P. aeruginosa culture filtrate; activity change (cytotoxicity), % at 5 µM; 360,000 tested, 0.36% active; AID 602141;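 active = corrected activity change at or below -50% at 5 µM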
Peg3 promoter – Peg3 promoter activity inhibition | HeLa PEG-Prom luciferase reporter, luminescence, overnight | inhibition, % at 20 µM | 360,000 tested, 1.7% active;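 active = inhibition of at least 50% at 20 µM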
HIF-2a inh – inhibitors of HIF-2a; 786-0 RCC cells HIF-2a reporter, luciferase luminescence, overnight; inhibition, % at 18.8 µM; 360,000 tested, 0.72% active;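 active = inhibition of the luminescence signal of 40% or more relative to plate controls, in a single-dose primary screen at 18.75 µM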
TROY signal inh – TROY signaling inhibition | Q293 LMP1-TROYcd NF-kB luciferase reporter, 4 h | inhibition, % at 10 µM | 360,000 tested, 0.98% active;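 active = compounds whose plate-normalised and pattern-corrected inhibition of the luciferase reporter signal at the single screening dose is 50% or more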
* hit, by the source's call.

Results for Cc1ccc(-n2nnc(-c3cccnc3)n2)cc1 ?
TWEAK-Fn14 inh: 2.3; CF NFkB block: -7.4; KKLEB cytotox: 14.8; Peg3 promoter: -279.8; HIF-2a inh: -290.6; TROY signal inh: -46.8

Results for Cc1ccc(Cl)c2sc(NC(=O)C3CC3)nc12 ?
TWEAK-Fn14 inh: 3.3; CF NFkB block: -29.7; KKLEB cytotox: 11.6; Peg3 promoter: 13.6; HIF-2a inh: 14.5; TROY signal inh: 12.0

What do the screens show for `O=C(O)C1CCN(C(=O)c2csc(-c3ccc4c(c3)CCO4)n2)CC1`?
TWEAK-Fn14 inh: 8.7; CF NFkB block: 0.5; KKLEB cytotox: -3.8; Peg3 promoter: 4.3; HIF-2a inh: 17.6; TROY signal inh: -10.6

Results for Cc1cc(C(F)(F)F)c(C#N)c(SCC(=O)Nc2nc3ccccc3s2)n1 ?
TWEAK-Fn14 inh: 88.8*; CF NFkB block: -6.4; KKLEB cytotox: -40.0; Peg3 promoter: -76.9; HIF-2a inh: -34.8; TROY signal inh: 84.8*

How did Cc1ccc(C2=NOC(=O)/C2=C\C=C\c2ccccc2)cc1 do in these assays?
TWEAK-Fn14 inh: -22.4; CF NFkB block: 91.6*; KKLEB cytotox: -61.1*; Peg3 promoter: 106.0*; HIF-2a inh: 23.9; TROY signal inh: 33.7

Results for COc1ccc(C(=O)C(CN2CCOCC2)c2ccccc2)cc1F (stereo not given) ?
TWEAK-Fn14 inh: 28.9; CF NFkB block: 36.1; KKLEB cytotox: -35.1; Peg3 promoter: 95.2*; HIF-2a inh: 30.6; TROY signal inh: 17.7

What do the screens show for `CC12C=CC(=O)C=C1CCC1C2C(=O)CC2(C)C1CCC2(O)C(=O)CO` (stereo not given)?
TWEAK-Fn14 inh: -13.1; CF NFkB block: 35.7; KKLEB cytotox: 21.8; Peg3 promoter: 3.6; HIF-2a inh: 5.4; TROY signal inh: -1.7

Results for O=C1NC(=S)N/C1=C/c1ccc2c(c1)OCO2 ?
TWEAK-Fn14 inh: 54.3*; CF NFkB block: 77.6*; KKLEB cytotox: -21.7; Peg3 promoter: 71.9*; HIF-2a inh: 19.7; TROY signal inh: 13.2

Results for O=C(CN1CCN(CC(=O)Nc2ccccc2Cl)CC1)Nc1ccc(F)c(F)c1 ?
TWEAK-Fn14 inh: -12.4; CF NFkB block: -6.8; KKLEB cytotox: -6.4; Peg3 promoter: 20.6; HIF-2a inh: 10.2; TROY signal inh: 12.8

How did COc1ccc(-c2cc3c(=O)n(CC(=O)NCCCN4CCC(Cc5ccccc5)CC4)ncn3n2)cc1 do in these assays?
TWEAK-Fn14 inh: 40.6; CF NFkB block: 23.6; KKLEB cytotox: -61.9*; Peg3 promoter: 96.0*; HIF-2a inh: -5.8; TROY signal inh: 10.0

What do the screens show for `CC(=O)Nc1ccccc1C(=O)C(=O)Nc1cccc(C(=O)N2CC(C)CC(C)C2)c1` (stereo not given)?
TWEAK-Fn14 inh: 77.6*; CF NFkB block: 4.3; KKLEB cytotox: 1.3; Peg3 promoter: 1.5; HIF-2a inh: -2.5; TROY signal inh: 14.2

How did CSc1ncccc1C(=O)Nc1ccc2c(c1)OCCO2 do in these assays?
TWEAK-Fn14 inh: 50.2*; CF NFkB block: -10.9; KKLEB cytotox: 8.5; Peg3 promoter: -25.1; HIF-2a inh: -34.7; TROY signal inh: 2.1

How did COc1ccc(OC[C@@H](O)CNC(=O)c2cccc3c2C(=O)c2ccc(-c4ccc(F)cc4OCc4ccccc4)cc2S3(=O)=O)cc1 do in these assays?
TWEAK-Fn14 inh: -12.3; CF NFkB block: -12.3; KKLEB cytotox: -2.1; Peg3 promoter: 5.1; HIF-2a inh: 7.0; TROY signal inh: -8.4

What do the screens show for `Cc1nc(-c2cccc(NC(=O)c3ccc(-n4nccc4C)cc3)c2)cs1`?
TWEAK-Fn14 inh: 73.5*; CF NFkB block: 6.8; KKLEB cytotox: 4.1; Peg3 promoter: -59.0; HIF-2a inh: -182.4; TROY signal inh: 59.9*

What do the screens show for `CCC[C@@H](CN[C@@H](CNC)[C@H](C)CC)NCC1CCC(C(C)(C)C)CC1` (stereo not given in full)?
TWEAK-Fn14 inh: -47.2; CF NFkB block: 9.1; KKLEB cytotox: -30.5; Peg3 promoter: 102.1*; HIF-2a inh: -3.1; TROY signal inh: 0.9

How did COc1ccccc1C(=O)Nc1nc(-c2ccc(S(=O)(=O)N3CCOCC3)cc2)cs1 do in these assays?
TWEAK-Fn14 inh: 106.8*; CF NFkB block: -17.6; KKLEB cytotox: -10.2; Peg3 promoter: 95.5*; HIF-2a inh: -11.2; TROY signal inh: 64.7*

What do the screens show for `O=C(CNS(=O)(=O)Cc1ccccc1)NNc1ccccc1`?
TWEAK-Fn14 inh: 3.5; CF NFkB block: -16.9; KKLEB cytotox: 9.7; Peg3 promoter: -4.1; HIF-2a inh: 8.2; TROY signal inh: 55.6*

Results for Cc1ccccc1C1=C/C(=C(\SS/C(C(=O)c2ccc(OCC(=O)O)c(Cl)c2Cl)=C2\C=C(c3ccccc3C)SS2)C(=O)c2ccc(OCC(=O)O)c(Cl)c2Cl)SS1 ?
TWEAK-Fn14 inh: 57.2*; CF NFkB block: 4.8; KKLEB cytotox: 10.3; Peg3 promoter: 8.1; HIF-2a inh: 10.6; TROY signal inh: 38.9

Results for CC(C)Cn1c(N)c(S(=O)(=O)c2cccs2)c2nc3ccccc3nc21 ?
TWEAK-Fn14 inh: 40.9; CF NFkB block: 13.0; KKLEB cytotox: -10.1; Peg3 promoter: 16.6; HIF-2a inh: 20.1; TROY signal inh: 67.2*

Results for Cc1nnc(N2CCCC(C(=O)NCc3ccc(OC(C)C)cc3)C2)c2nn(-c3ccccc3)c(C)c12 (stereo not given) ?
TWEAK-Fn14 inh: 32.5; CF NFkB block: 2.4; KKLEB cytotox: 3.0; Peg3 promoter: 46.9; HIF-2a inh: 9.1; TROY signal inh: 25.6

What do the screens show for `O=c1oc(/C=C/c2ccc([N+](=O)[O-])s2)nc2ccccc12`?
TWEAK-Fn14 inh: -1.8; CF NFkB block: -11.4; KKLEB cytotox: -4.8; Peg3 promoter: 2.2; HIF-2a inh: 8.1; TROY signal inh: -12.4

What do the screens show for `C=CC12C=CC=CN1C(C(=O)OC)=C(C(=O)OC)C(C(=O)OC)=C2C(=O)OC` (stereo not given)?
TWEAK-Fn14 inh: 5.5; CF NFkB block: 14.3; KKLEB cytotox: -3.5; Peg3 promoter: 1.4; HIF-2a inh: 5.1; TROY signal inh: 2.4

Results for CCCCNc1c(-c2ccc(SC3CCCCC3)c(OC)c2)nc2ccc(C)cn12 ?
TWEAK-Fn14 inh: 5.7; CF NFkB block: 17.2; KKLEB cytotox: -10.5; Peg3 promoter: 24.2; HIF-2a inh: -24.6; TROY signal inh: 4.4

What do the screens show for `COc1ccc(C(=O)CC(Nc2ccc([N+](=O)[O-])cc2)c2ccc(OC)cc2)cc1` (stereo not given)?
TWEAK-Fn14 inh: 23.5; CF NFkB block: -5.1; KKLEB cytotox: -10.4; Peg3 promoter: -5.6; HIF-2a inh: -1.8; TROY signal inh: 16.6

How did C/C(=N\N1C(C)CCCC1C)c1ccccc1O (stereo not given) do in these assays?
TWEAK-Fn14 inh: 1.7; CF NFkB block: 15.9; KKLEB cytotox: -11.9; Peg3 promoter: 0.1; HIF-2a inh: 12.8; TROY signal inh: -1.3

Results for O=C(/C=C/Nc1ccccc1F)c1cccs1 ?
TWEAK-Fn14 inh: 63.6*; CF NFkB block: -5.7; KKLEB cytotox: -28.0; Peg3 promoter: -43.5; HIF-2a inh: -25.4; TROY signal inh: -13.9

How did CC(=O)N1CCc2c(sc(NC(=O)C3CC3)c2-c2nc3ccccc3s2)C1 do in these assays?
TWEAK-Fn14 inh: -51.2; CF NFkB block: -49.7; KKLEB cytotox: -2.8; Peg3 promoter: -0.5; HIF-2a inh: -12.8; TROY signal inh: -8.6
